Screens: PubChem BioAssay, National Center for Advancing Translational Sciences (NCATS)
FMDV antiviral: antivirals against foot and mouth disease virus; hit rate 0.23% among 120,000; Potency, µM (top dose mostly 57.5 µM), usual class: inhibitors; FMDV antiviral cell assay, firefly luciferase signal; also: nearly all actives have a fitted effect of over 60% in size
FMDV Renilla: shows antiviral activity in FMDV Renilla assay | FMDV replicon cells, Renilla luciferase signal | Potency, µM (series often up to 57.5 µM), most hits filed as inhibitors | hit rate 0.32% among 120,000 | AID 1745857; also: nearly all actives have a fitted effect of over 55% in size
Each line names hits and unclear results; the compound was inactive in the other large screens; ! = repeats disagree. This is a sample that favours compounds with a hit; in the whole collection about 0.4% have one here. Calls follow the shape of the full dose curve.

Cc1cccc(-n2nnnc2S(C)(=O)=O)c1	FMDV antiviral 28µM, FMDV Renilla inconclusive
COc1ccc(Nc2cc(C)nc(NCc3ccccc3)n2)cc1	none
CCNC(=O)c1cc(-c2ccccn2)nc2ccccc12	none
Cc1ccc(C)c(N2CCN(C(=O)C3CCN(c4nnc(-n5c(C)ccc5C)s4)CC3)CC2)c1	FMDV antiviral inconclusive, FMDV Renilla 11µM
CCc1ccc2oc(C(=O)NCC(c3ccc(C)o3)N3CCCCC3)cc(=O)c2c1 (stereo not given)	none
O=C(/C=C/c1ccc(Cl)cc1)c1ccccc1O	none
CCc1c(C)sc2c1CCN(C(=O)Nc1ccccc1C(=O)OC)C2c1ccc(F)cc1 (stereo not given)	none
CN(Cc1ccc(C(=O)NCC(F)(F)F)cc1)C(=O)C1CCN(C(=O)C2CC2)CC1	none
CCOc1ccc(CN(CC)Cc2cc(=O)oc3ccc(OC)cc23)cc1	FMDV antiviral inconclusive, FMDV Renilla 25µM
O=C(CSC1=Nc2ccccc2C2=NC(c3ccccc3)C(=O)N12)Nc1cc(F)ccc1F (stereo not given)	none
CC(C)NC(=O)C(C)Sc1ncnc2ccccc12 (stereo not given)	none
CC(c1nc2ccccc2s1)N(C)S(=O)(=O)c1ccccc1 (stereo not given)	none
CN(C)CCC(OC(=O)C1(c2ccccc2)CCCC1)c1ccccc1 (stereo not given)	none
N=C(N)SCCSc1cc(Cl)ccc1Cl	none
CCOc1ccc2nc(SCC(=O)N3CCN(S(=O)(=O)c4ccccc4)C3C(C)C)[nH]c2c1 (stereo not given)	FMDV antiviral 25µM, FMDV Renilla inconclusive
O=C(O)c1ccccc1-c1ncc(-c2ccccc2F)o1	none
CNc1snc(C)c1C(=O)OCc1csc(-c2ccc(F)cc2)n1	FMDV antiviral inconclusive, FMDV Renilla 0.71µM
CN(CCNC(=O)C1CCN(c2nc3cccnc3s2)CC1)C1CCCCC1	none
COc1ccc(CN2CCc3c(c(=O)n4ncc(C(=O)N5CCN(c6ccccc6OC)CC5)c4n3C)C2)cc1	FMDV antiviral 2.82µM, FMDV Renilla 1.78µM
Cc1cccc(C(=O)NC(C)c2ccc(OC(F)F)cc2)n1 (stereo not given)	none
CCCC(=O)Nc1nnc(SCc2cc(=O)c3ccc(C)cc3[nH]2)s1	FMDV antiviral 2.51µM, FMDV Renilla 2µM
CN(Cc1ccccc1NC(=O)c1ccccc1C(F)(F)F)C1CCCCC1	none
COc1ccc(-c2nc(CSCC(=O)NCc3cccnc3)c(C)o2)cc1	FMDV antiviral 14µM
N#Cc1ccc(Oc2ccccc2Oc2ccc(C#N)c(C#N)c2)cc1C#N	none
O=C(CSc1c2c(nc3ccc(Cl)cc13)CCCC2)Nc1nc2ccccc2s1	none
CCCCCCCCCCCCCCCC[N+](C)(C)Cc1ccccc1	none
CCc1ccc(CN2CCc3nc(N4CCN(c5ccccc5F)CC4)ncc3C2)cc1	none
CCCCOc1ccc(C(=O)C(CCC(CNC(C)(C)C)C(=O)c2ccc(OCCCC)cc2)CNC(C)(C)C)cc1 (stereo not given)	FMDV antiviral inconclusive, FMDV Renilla 28µM
COc1ccc(OC)c(Nc2nc(NCCc3ccccc3)nc3c2cnn3-c2ccccc2)c1	none
COc1ccc(CN(C)Cc2cc(C)no2)cc1OC	none
COc1ccc(NC(=O)COc2ccc(Cl)cc2Cl)c2cccnc12	FMDV antiviral 2.5µM, FMDV Renilla inconclusive
CN(Cc1cccs1)C(=O)Cc1n[nH]c(=O)c2ccccc12	none
Cc1sc(NC(=O)c2ccc(C(C)C)cc2)c(C#N)c1C	none
CCCNc1ncnc2onc(C)c12	none
Cc1nc(-c2ccc(CCNC(=O)c3nccnc3N)s2)cs1	FMDV Renilla inconclusive
O=C(CSc1nc(=O)n(Cc2cccnc2)c2c1CCC2)Nc1cccc(Cl)c1	none
Cn1c(=O)c2c(nc(NCCCCO)n2Cc2ccccc2Cl)n(C)c1=O	none
O=C(CCc1ncc(-c2c(F)cccc2F)o1)N1CCN(S(=O)(=O)c2ccccc2Cl)CC1	none
CC(C)c1ccc(NC(=O)CSc2nc(=O)n(Cc3cccnc3)c3c2CCC3)cc1	FMDV antiviral inconclusive, FMDV Renilla 8.9µM
CCC(=O)Nc1nnc(SCc2cc(=O)c3cc(C)ccc3[nH]2)s1	none
CCCOc1ccc2ccccc2c1CN(C)C(=O)Cc1n[nH]c(=O)c2ccccc12	FMDV antiviral 25µM, FMDV Renilla inconclusive
CN(C)CCCNC1CCCCC1	none
N#Cc1ccccc1CON=C1CCC2(CC1)OCCO2	none
O=C(Nc1cc(C(F)(F)F)ccc1Cl)C1=C(c2ccccc2)S(=O)(=O)CCO1	none
Cc1ccc(-n2c(/C=C\c3ccc(F)c(F)c3)nc3ccccc3c2=O)c(C)c1	FMDV antiviral 7.9µM, FMDV Renilla 3.5µM
C=C(C)COc1ccc2c(=O)c(Oc3ccc(OC)cc3)c(C)oc2c1	none
COc1ccc(C(=O)/C=C/c2c(C)cc(C)cc2C)cc1	none
CCOc1ccc(Nc2nc3ccccc3nc2NS(=O)(=O)c2ccc(NC(C)=O)cc2)cc1	none
CCCCCOc1ccc(C(=O)O)cc1	none
Cc1cccc(S(=O)(=O)N2CCN(c3ccc(N4CCCCC4)nn3)CC2)c1	none
CCCn1c(N(C)Cc2ccccc2)nc2c1c(=O)n(C)c(=O)n2C	FMDV antiviral 14µM, FMDV Renilla inconclusive
CCCCCCCCCCCCCC[N+](C)(C)Cc1ccccc1	FMDV antiviral inconclusive, FMDV Renilla 25.1µM
CCN(CC)c1cc(C)nc(Nc2ccc(NC(=O)CCCc3ccccc3)cc2)n1	FMDV antiviral inconclusive, FMDV Renilla 31.6µM
COc1cc(C(=O)C(C#N)C(=O)CC(C)(C)C)cc(Cl)c1OC (stereo not given)	none
Cc1cc(C(=O)Cn2c(Cl)nc3c2c(=O)n(C)c(=O)n3C)c(C)n1CC(F)(F)F	FMDV antiviral 22µM, FMDV Renilla 16µM
Cc1nc2ccccc2nc1SCC(=O)N(C)C(C)c1ccc(F)cc1 (stereo not given)	FMDV antiviral 28.2µM, FMDV Renilla 35.5µM
CCc1ccccc1NC(=O)NCc1ccc2c(c1)CCN2C(=O)c1ccccc1	none
COc1ccc(OC)c(NC(=O)c2ccc(-c3nc(COc4ccccc4)c(C)o3)cc2)c1	none
CCc1ccc(C(=O)Nc2ccc3oc(C)nc3c2)cc1	FMDV Renilla 10µM
CCC(CC)C(=O)Nc1nnc(SCc2cc(=O)c3ccccc3[nH]2)s1	FMDV antiviral 12.6µM, FMDV Renilla 8.91µM
Cc1cc(N(C)C)nc(Nc2ccc(NC(=O)Nc3ccc(F)cc3)cc2)n1	none
CCCn1c(CN(C)Cc2ccccc2)nc2c1c(=O)n(C)c(=O)n2C	FMDV antiviral 35µM, FMDV Renilla inconclusive
Cn1c(=O)c2c(nc(NCCO)n2Cc2ccccc2F)n(C)c1=O	FMDV antiviral 13µM, FMDV Renilla 13µM
Cc1nc(C)c(-c2ccc(SCC(=O)Nc3ccc(C)c(F)c3)nn2)s1	none
Cc1ccccc1-n1c(/C=C/c2ccc(O)cc2)nc2ccccc2c1=O	FMDV Renilla inconclusive
CC(=O)Nc1ccc(S(=O)(=O)N2CCC(Oc3ccc(-n4cnnn4)cc3)CC2)cc1	none
CCc1ccc2occ(CC(=O)Nc3ccc(C)c(C)c3)c2c1	FMDV antiviral 25µM, FMDV Renilla inconclusive
N#Cc1ccc(COc2ccc(Br)cc2Br)cc1	none
COc1ccc(C(=O)Nc2nnc(SCc3cc(=O)c4cc(C)cc(C)c4[nH]3)s2)cc1	none
O=C1CC(c2ccc(Cl)cc2)CC2=C1C=Nc1ccccc1N2 (stereo not given)	none
CCOc1ccc2nc(SCC(=O)N(Cc3ccccc3)C3CCS(=O)(=O)C3)[nH]c2c1 (stereo not given)	none
O=C(CCc1nc(CS(=O)(=O)c2ccc(F)cc2)no1)NCCc1ccccc1Cl	none
N#CCc1nc(-c2ccc3c(c2)OCCO3)cs1	none
O=C(Nc1cccc(S(=O)(=O)N2CCOCC2)c1)c1ccc(OCc2cn3ccccc3n2)cc1	FMDV antiviral 32µM, FMDV Renilla inconclusive
O=C(Nc1ccncc1)c1ccc(SC(F)(F)F)cc1	FMDV antiviral inconclusive, FMDV Renilla 20µM
